Test results published in publication PMC5700166.

The sequences below were run against GST-Hu-p50 (Homo sapiens, UniProt P19838 7-356) (assay: protein-binding microarray (PBM); PBM: ~300 nM protein, 6 mM HEPES pH 7.8, 80 mM KCl, 0.5 mM EDTA, 0.5 mM EGTA, 6% glycerol, 35 ng/ul poly-dIdC, 1% milk, 1 h, room temperature; Ap Aiptasia and Nv Nematostella (sea anemones) / Co Capsaspora / Aq Amphimedon (sponge) / Dm Drosophila / Hu human; RHD is the Rel homology domain; high values mean tight binding). Conditions: dsDNA, one strand shown.
Chain of GST-Hu-p50 (P19838 7-356): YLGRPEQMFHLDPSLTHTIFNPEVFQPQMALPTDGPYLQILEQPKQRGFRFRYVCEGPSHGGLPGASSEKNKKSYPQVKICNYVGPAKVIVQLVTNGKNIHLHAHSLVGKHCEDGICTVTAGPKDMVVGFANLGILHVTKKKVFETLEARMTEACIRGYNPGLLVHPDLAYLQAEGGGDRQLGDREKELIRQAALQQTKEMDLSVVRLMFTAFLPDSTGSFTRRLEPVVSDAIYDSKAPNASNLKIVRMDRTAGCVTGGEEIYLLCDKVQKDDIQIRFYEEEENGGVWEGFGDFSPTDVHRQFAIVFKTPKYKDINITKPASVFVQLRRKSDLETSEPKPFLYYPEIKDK
In the case of “CCGATTAACATCAGGGATTCCCCTGATGTTAATCGGGTCTTGATTCGCTTGACGCTGCTG”, the binding signal is reported as 8.74 z-score. Work on “CCGATTAACATCAACACCCCCCTTGATGTTAATCGGGTCTTGATTCGCTTGACGCTGCTG” yielded a binding signal of 4.37 z-score. “CCGATTAACATCAGGGAACACCCTGATGTTAATCGGGTCTTGATTCGCTTGACGCTGCTG” was tested, and the binding signal was 3.05 z-score.
